{"source": "the OligoGym collection"}
{"molecular_target": "PALM2-AKAP2", "test": "pooled miR-30 sensor sort-seq; sequence = guide strand", "settings": "shRNA"}
{"sequence": "TTGATTTGCTTGTAACATGTTT", "sensor-assay potency score (higher = more potent)": -0.674}
{"sequence": "TTTCTCATGCTCGTCATCCTCA", "sensor-assay potency score (higher = more potent)": 0.127}
{"sequence": "TTGTCAATCATGCTTGCGCGTT", "sensor-assay potency score (higher = more potent)": -1.12}
{"sequence": "TTGAACAGGAGAAGACACCTGA", "sensor-assay potency score (higher = more potent)": 1.01}
{"molecular_target": "PAQR4", "test": "pooled miR-30 sensor sort-seq; sequence = guide strand", "settings": "shRNA"}
{"sequence": "GAACTTATTGAACTGCAGGTGC", "sensor-assay potency score (higher = more potent)": -1.19}
{"sequence": "TAGAAGAGGCTGCGCAGGCAGC", "sensor-assay potency score (higher = more potent)": -1.34}
{"sequence": "TTATTGAACTGCAGGTGCGGCG", "sensor-assay potency score (higher = more potent)": -1.14}
{"sequence": "TAGCAGGGCAGGGAGCCTGGAG", "sensor-assay potency score (higher = more potent)": -1.85}
{"sequence": "TTGGTGGCACATAAAGAGGTGA", "sensor-assay potency score (higher = more potent)": -0.895}
{"sequence": "TTGAACTGCAGGTGCGGCGGCG", "sensor-assay potency score (higher = more potent)": -1.22}
{"sequence": "TTTATTGATGTCATCCAGGGTC", "sensor-assay potency score (higher = more potent)": 0.153}
{"sequence": "AAAGAGGTGATAGAGCACGGAG", "sensor-assay potency score (higher = more potent)": -0.892}
{"sequence": "TTCGTTGTGCAGGTAGAAGAGG", "sensor-assay potency score (higher = more potent)": -0.851}
{"sequence": "TATTGAACTGCAGGTGCGGCGG", "sensor-assay potency score (higher = more potent)": -0.944}
{"sequence": "TAGAGCACGGAGCCTGCAGGGG", "sensor-assay potency score (higher = more potent)": -1.54}
{"sequence": "TCGTTGTGCAGGTAGAAGAGGC", "sensor-assay potency score (higher = more potent)": -0.773}
